# Laboratory results reported in PubChem BioAssay (EPA / NIEHS).
# Records with an inconclusive call do not appear. Active and inactive are the calls of the source. How the source made its calls, unless noted: active means hit-call score of the fitted dose curve at least 0.9, where 1 is the maximum; inactive means score below 0.9.
# Columns and labels:
# [1] = BSK_LPS_PGE2: BioMAP Diversity Plus: LPS Assay for Prostaglandin E2 (PGE2) Biomarker Activity (AID 2283082); conditions: primary human HUVEC with PBMC; actives raise or lower the signal;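 on AC50: secreted prostaglandin E2 measured by ELISA in LPS-stimulated co-culture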
# Method in brief: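 HUVEC plus human PBMC co-culture stimulated with LPS; secreted PGE2 quantified by ELISA 24 h after chemical dosing. Activity fitted bidirectionally against DMSO baseline; parallel SRB staining (0.1% SRB after 10% TCA fixation, 560 nm) flags overt cytotoxicity.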
# [2] = read-out: Macrophage colony-stimulating factor (MCSF), CSF1 (gene 1435); assay: BSK_LPS_MCSF: BioMAP Diversity Plus: LPS Assay for Macrophage colony-stimulating factor (MCSF) Biomarker Activity (AID 2283083); conditions: primary human HUVEC with PBMC; actives raise or lower the signal
# Method in brief: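 Bidirectional fit versus DMSO of ELISA-measured M-CSF in co-cultured human umbilical vein endothelial cells and PBMC, sampled 24 h after dosing.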
# [3] = read-out: Tissue Factor, F3 (gene 2152); assay: BSK_LPS_TissueFactor: BioMAP Diversity Plus: LPS Assay for Tissue Factor Biomarker Activity (AID 2283084); conditions: primary human HUVEC with PBMC; actives raise or lower the signal
# Method in brief: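 Read-out: CD142 ELISA, 24 h. System: LPS-driven human endothelial/PBMC co-culture. Analysis: up- or down-signal fitted against DMSO.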
# [4] = read-out: Vascular cell adhesion molecule 1 (VCAM1), VCAM1 (gene 7412); assay: BSK_LPS_VCAM1: BioMAP Diversity Plus: LPS Assay for Vascular cell adhesion molecule 1 (VCAM1) Biomarker Activity (AID 2283086); conditions: primary human HUVEC with PBMC; actives raise or lower the signal
# Method in brief: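 Human umbilical vein endothelial cells co-cultured with PBMC and stimulated with LPS; VCAM-1 measured by ELISA 24 h after dosing. Bidirectional curve fitting against DMSO baseline; cytotoxicity tracked in parallel by SRB total-protein staining.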
# [5] = read-out: CD38, CD38 (gene 952); assay: BSK_SAg_CD38: BioMAP Diversity Plus: SAg Assay for CD38 Biomarker Activity (AID 2283087); conditions: primary human HUVEC with PBMC; actives raise or lower the signal
# Method in brief: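 Human HUVEC plus PBMC co-culture stimulated with superantigen; CD38 measured by ELISA 24 h after chemical dosing. Fluorescence read-out, bidirectional fit against DMSO; cytotoxicity tracked in parallel by SRB and Alamar Blue.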
# [6] = read-out: CD40, CD40 (gene 958); assay: BSK_SAg_CD40: BioMAP Diversity Plus: SAg Assay for CD40 Biomarker Activity (AID 2283088); conditions: primary human HUVEC with PBMC; actives raise or lower the signal
# Method in brief: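 Endpoint derived by fitting increases or decreases versus DMSO controls. CD40 is detected by fluorescence ELISA in a human vascular co-culture of endothelium and PBMC at 24 h.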
# [7] = read-out: CD69, CD69 (gene 969); assay: BSK_SAg_CD69: BioMAP Diversity Plus: SAg Assay for CD69 Biomarker Activity (AID 2283089); conditions: primary human HUVEC with PBMC; actives raise or lower the signal;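 on AC50: cell surface CD69 protein quantified by ELISA with fluorescence detection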
# Method in brief: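 HUVEC co-cultured with PBMC were dosed with chemical, and CD69 was measured by ELISA with fluorescence read-out 24 h later. Bidirectional curve fitting used DMSO as negative control and activity baseline.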
# [8] = read-out: Monocyte Chemoattractant Protein-1 (MCP1), CCL2 (gene 6347); assay: BSK_SAg_MCP1: BioMAP Diversity Plus: SAg Assay for Monocyte Chemoattractant Protein-1 (MCP1) Biomarker Activity (AID 2283090); conditions: primary human HUVEC with PBMC; actives raise or lower the signal
# Method in brief: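 MCP-1 levels in the endothelial–PBMC SAg co-culture were quantified by ELISA at 24 h post-dosing; both increases and decreases versus DMSO scored. Cytotoxicity monitored by SRB total protein in parallel cultures.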
# [9] = read-out: E-selectin (Homo sapiens) (UniProt P16581); assay: BSK_SAg_Eselectin: BioMAP Diversity Plus: SAg Assay for Eselectin Biomarker Activity (AID 2283091); conditions: primary human HUVEC with PBMC; actives raise or lower the signal
# Method in brief: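 Endpoint values derive from bidirectional fitting relative to DMSO, using ELISA-measured E-selectin in a human vascular co-culture (umbilical vein endothelium plus PBMC) sampled 24 h after dosing.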
# [10] = BSK_SAg_PBMCCytotoxicity: PBMC Cytotoxicity Assessment in the BioMAP Diversity Plus: SAg Assay (AID 2283093); conditions: primary human HUVEC with PBMC;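 further: PBMC viability measured as Alamar Blue reduction fluorescence at 546/580 nm; fitted both ways against DMSO so a hit may be loss or gain of signal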;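 on AC50: PBMC superantigen activated with SEB plus TSST-1 one hour after compound addition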
# Method in brief: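 Human umbilical vein endothelial cells co-cultured with PBMC; PBMC (75,000/well) pre-treated with compound 1 h, then activated with SEB and TSST-1 (20 ng/mL final each) for 90 h. Alamar Blue added 6 h, fluorescence 546/580 nm; bidirectional fit versus DMSO.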
# [11] = read-out: Interleukin-8 (IL8), CXCL8 (gene 3576); assay: BSK_SAg_IL8: BioMAP Diversity Plus: SAg Assay for Interleukin-8 (IL8) Biomarker Activity (AID 2283094); conditions: primary human HUVEC with PBMC; actives raise or lower the signal
# Method in brief: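 Human umbilical vein endothelial cells co-cultured with PBMC, stimulated with superantigen; IL-8 measured by ELISA 24 h after chemical dosing. Bidirectional fitting versus DMSO; SRB staining in parallel cultures tracks cytotoxicity.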
# [12] = BSK_SAg_Proliferation: Cell Proliferation Assessment in the BioMAP Diversity Plus: SAg Assay (AID 2283095); conditions: primary human HUVEC with PBMC
# Method in brief: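 Human umbilical vein endothelial cells co-cultured with PBMC; sulforhodamine B total-protein staining (0.1% SRB after 10% TCA fixation, absorbance 560 nm) at 96 h in sub-confluent culture. Fitted bidirectionally against DMSO.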
# [13] = BSK_SAg_SRB: Viability Assessment in the BioMAP Diversity Plus: SAg Assay (AID 2283096); conditions: primary human HUVEC with PBMC;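 further: cells read one day after compound addition; hits may be either gain or loss of signal compared with DMSO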
# Method in brief: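 Endothelial/PBMC primary human co-culture; compound 24 h; fix 10% TCA, stain 0.1% SRB, A560; protein content as cytotoxicity proxy; bidirectional curve fit, DMSO = baseline.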
# [14] = biological target: human CYP2B6, CYP2B6 (gene 1555) (UniProt P20813); assay: NVS_ADME_hCYP2B6: NovaScreen (NVS) CYP450-related Enzyme Activity (ADME) Assay for human CYP2B6 (AID 2283101; active means hit-call score of the fitted dose curve at least 0.9, where 1 is the maximum)
# Sequence of human CYP2B6, CYP2B6 (gene 1555) (P20813 whole entry, looked up): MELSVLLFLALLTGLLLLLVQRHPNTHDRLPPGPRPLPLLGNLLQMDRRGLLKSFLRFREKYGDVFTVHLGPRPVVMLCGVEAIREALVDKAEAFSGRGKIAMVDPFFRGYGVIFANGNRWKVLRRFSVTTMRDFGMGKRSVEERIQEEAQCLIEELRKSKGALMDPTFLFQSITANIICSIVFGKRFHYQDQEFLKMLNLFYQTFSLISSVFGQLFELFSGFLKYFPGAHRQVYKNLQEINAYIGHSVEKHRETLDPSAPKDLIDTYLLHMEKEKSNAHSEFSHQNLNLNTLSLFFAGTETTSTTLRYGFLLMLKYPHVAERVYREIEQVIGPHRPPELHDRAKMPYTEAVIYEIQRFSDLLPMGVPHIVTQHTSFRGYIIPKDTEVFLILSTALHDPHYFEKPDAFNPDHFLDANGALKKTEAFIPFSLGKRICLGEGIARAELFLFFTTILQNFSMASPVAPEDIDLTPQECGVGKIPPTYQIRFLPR
# Method in brief: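 Recombinant human CYP2B6 with fluorogenic substrate, read by fluorescence intensity 1 h after dosing. Primary screen in duplicate at 10 uM, actives followed in concentration series; signal loss relative to acetonitrile control.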
# [15] = biological target: human CYP1A2, CYP1A2 (gene 1544) (UniProt P05177); assay: NVS_ADME_hCYP1A2: NovaScreen (NVS) CYP450-related Enzyme Activity (ADME) Assay for human CYP1A2 (AID 2283102; active means hit-call score of the fitted dose curve at least 0.9, where 1 is the maximum)
# Sequence of human CYP1A2, CYP1A2 (gene 1544) (P05177 whole entry, looked up): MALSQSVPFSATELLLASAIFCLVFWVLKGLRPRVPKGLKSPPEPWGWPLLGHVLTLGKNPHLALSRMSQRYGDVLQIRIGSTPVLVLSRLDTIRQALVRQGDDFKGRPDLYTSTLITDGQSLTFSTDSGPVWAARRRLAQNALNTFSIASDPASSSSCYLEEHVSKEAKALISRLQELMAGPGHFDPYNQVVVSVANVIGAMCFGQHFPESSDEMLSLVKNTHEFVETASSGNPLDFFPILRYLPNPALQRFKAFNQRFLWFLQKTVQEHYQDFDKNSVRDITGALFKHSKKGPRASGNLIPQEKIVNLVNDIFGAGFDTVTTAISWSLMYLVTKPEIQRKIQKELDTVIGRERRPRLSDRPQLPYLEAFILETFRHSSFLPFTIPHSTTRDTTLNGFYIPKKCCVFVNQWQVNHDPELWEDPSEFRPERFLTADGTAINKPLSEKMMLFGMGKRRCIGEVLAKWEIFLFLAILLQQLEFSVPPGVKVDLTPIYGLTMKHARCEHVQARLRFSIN
# Method in brief: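 Inhibition scored as decrease in fluorescent product versus acetonitrile negative control. Enzyme: insect-cell recombinant human CYP1A2, substrate-specific, cell-free. Reading at 0.5 h; 10 uM duplicate initial screen with positive and negative controls on every plate.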
# [16] = biological target: human CYP2C9, CYP2C9 (gene 1559) (UniProt P11712); assay: NVS_ADME_hCYP2C9: NovaScreen (NVS) CYP450-related Enzyme Activity (ADME) Assay for human CYP2C9 (AID 2283108; active means hit-call score of the fitted dose curve at least 0.9, where 1 is the maximum)
# Sequence of human CYP2C9, CYP2C9 (gene 1559) (P11712 whole entry, looked up): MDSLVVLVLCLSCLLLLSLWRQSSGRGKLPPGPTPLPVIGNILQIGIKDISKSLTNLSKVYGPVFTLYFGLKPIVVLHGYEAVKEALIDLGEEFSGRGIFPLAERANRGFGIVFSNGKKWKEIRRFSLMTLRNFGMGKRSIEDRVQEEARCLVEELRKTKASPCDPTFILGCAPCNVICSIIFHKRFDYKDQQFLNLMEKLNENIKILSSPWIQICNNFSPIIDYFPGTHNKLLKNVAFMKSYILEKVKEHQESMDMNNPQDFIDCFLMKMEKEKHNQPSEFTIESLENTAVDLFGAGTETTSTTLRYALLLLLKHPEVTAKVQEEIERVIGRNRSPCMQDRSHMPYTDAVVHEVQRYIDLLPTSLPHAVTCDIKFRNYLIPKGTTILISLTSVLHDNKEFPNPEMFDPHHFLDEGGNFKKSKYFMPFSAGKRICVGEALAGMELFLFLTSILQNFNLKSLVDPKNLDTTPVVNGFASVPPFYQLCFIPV
# Method in brief: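 Cell-free assay of recombinant human CYP2C9 produced in Sf9 cells, with enzyme activity read by fluorescence intensity 0.75 h after compound addition. Loss of signal versus an acetonitrile negative control indicates inhibition. Primary screen used 10 uM in duplicate; actives were retested in concentration series.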
# [17] = biological target: human CYP2D6, CYP2D6 (gene 1565) (UniProt P10635); assay: NVS_ADME_hCYP2D6: NovaScreen (NVS) CYP450-related Enzyme Activity (ADME) Assay for human CYP2D6 (AID 2283107; active means hit-call score of the fitted dose curve at least 0.9, where 1 is the maximum)
# Sequence of human CYP2D6, CYP2D6 (gene 1565) (P10635 whole entry, looked up): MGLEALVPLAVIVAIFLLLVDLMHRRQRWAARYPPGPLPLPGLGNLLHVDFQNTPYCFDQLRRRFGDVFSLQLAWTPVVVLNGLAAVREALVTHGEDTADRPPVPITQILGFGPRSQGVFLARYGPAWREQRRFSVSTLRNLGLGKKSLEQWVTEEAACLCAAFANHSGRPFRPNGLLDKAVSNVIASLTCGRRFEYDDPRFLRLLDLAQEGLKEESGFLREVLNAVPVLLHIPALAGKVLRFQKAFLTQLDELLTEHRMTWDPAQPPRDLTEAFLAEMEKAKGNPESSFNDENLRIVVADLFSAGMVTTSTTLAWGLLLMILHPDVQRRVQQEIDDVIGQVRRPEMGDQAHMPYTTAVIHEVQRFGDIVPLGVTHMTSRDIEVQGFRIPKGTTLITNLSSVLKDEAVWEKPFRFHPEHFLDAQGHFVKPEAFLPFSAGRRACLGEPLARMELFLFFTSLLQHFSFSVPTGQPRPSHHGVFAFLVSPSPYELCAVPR
# Method in brief: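 Biochemical fluorescence assay, insect-cell-derived enzyme. Read at 1 h; inhibition taken from loss of signal against acetonitrile. Screened at 10 uM in duplicate, with concentration series for actives.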
# [18] = biological target: human CYP19A1, CYP19A1 (gene 1588) (UniProt P11511); assay: NVS_ADME_hCYP19A1: NovaScreen (NVS) CYP450-related Enzyme Activity (ADME) Assay for human CYP19A1 (AID 2283098; active means hit-call score of the fitted dose curve at least 0.9, where 1 is the maximum)
# Sequence of human CYP19A1, CYP19A1 (gene 1588) (P11511 whole entry, looked up): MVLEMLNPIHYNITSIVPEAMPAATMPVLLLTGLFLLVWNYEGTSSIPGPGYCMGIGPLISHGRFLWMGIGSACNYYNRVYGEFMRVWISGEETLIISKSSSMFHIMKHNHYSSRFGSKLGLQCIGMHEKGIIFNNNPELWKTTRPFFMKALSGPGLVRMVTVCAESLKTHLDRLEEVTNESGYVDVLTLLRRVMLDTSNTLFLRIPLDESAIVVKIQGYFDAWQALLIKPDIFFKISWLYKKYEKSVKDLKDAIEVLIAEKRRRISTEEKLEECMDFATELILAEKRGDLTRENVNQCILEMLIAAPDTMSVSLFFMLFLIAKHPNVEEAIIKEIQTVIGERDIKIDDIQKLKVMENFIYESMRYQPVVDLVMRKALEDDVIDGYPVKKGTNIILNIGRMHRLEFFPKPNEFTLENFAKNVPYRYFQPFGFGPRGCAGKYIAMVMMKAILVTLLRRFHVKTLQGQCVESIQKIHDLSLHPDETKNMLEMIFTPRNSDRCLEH
# Method in brief: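 Cell-free enzyme assay with recombinant protein and a specific fluorogenic substrate, read by fluorescence intensity 0.5 h after dosing. Primary screen ran in duplicate at 10 uM; actives were retested in concentration series. Loss of signal versus acetonitrile baseline.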
# Sequence of E-selectin (Homo sapiens) (P16581 whole entry, looked up): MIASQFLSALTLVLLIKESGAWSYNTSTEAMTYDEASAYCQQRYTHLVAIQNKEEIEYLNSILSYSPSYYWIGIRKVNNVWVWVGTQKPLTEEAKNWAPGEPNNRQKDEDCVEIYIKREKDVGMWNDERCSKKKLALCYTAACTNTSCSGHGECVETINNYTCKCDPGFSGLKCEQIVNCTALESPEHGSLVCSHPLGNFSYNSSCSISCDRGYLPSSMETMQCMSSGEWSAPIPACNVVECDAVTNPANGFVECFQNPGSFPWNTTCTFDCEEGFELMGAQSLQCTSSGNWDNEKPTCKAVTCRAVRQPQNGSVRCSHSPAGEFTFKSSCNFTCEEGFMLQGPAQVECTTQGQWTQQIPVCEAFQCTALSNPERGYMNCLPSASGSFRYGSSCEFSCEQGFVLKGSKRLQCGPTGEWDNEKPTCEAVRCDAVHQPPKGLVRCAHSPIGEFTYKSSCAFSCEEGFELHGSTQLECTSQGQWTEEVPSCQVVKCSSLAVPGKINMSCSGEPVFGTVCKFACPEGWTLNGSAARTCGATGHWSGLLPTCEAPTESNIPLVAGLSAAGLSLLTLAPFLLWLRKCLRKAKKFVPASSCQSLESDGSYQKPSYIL
compound,measurement,setting,value
CN(c1nccc(=O)[nH]1)C1CCN(c2nc3ccccc3n2Cc2ccc(F)cc2)CC1,outcome,[1],inactive
same,outcome,[2],inactive
same,outcome,[3],inactive
same,outcome,[4],inactive
same,outcome,[5],inactive
same,outcome,[6],inactive
same,outcome,[7],inactive
same,outcome,[8],inactive
same,outcome,[9],inactive
same,outcome,[10],inactive
same,outcome,[11],inactive
same,outcome,[12],inactive
same,outcome,[13],inactive
C=C(C)C(=O)OCC(CC)(COC(=O)C(=C)C)COC(=O)C(=C)C,outcome,[1],inactive
same,outcome,[2],inactive
same,outcome,[3],inactive
same,AC50,[4],19.7 µM (active)
same,outcome,[5],inactive
same,outcome,[6],inactive
same,outcome,[7],inactive
same,outcome,[8],inactive
same,AC50,[9],19.7 µM (active)
same,outcome,[10],inactive
same,outcome,[11],inactive
same,AC50,[12],8.4 µM (active)
same,outcome,[13],inactive
CS(=O)(=O)OCCCCOS(C)(=O)=O,outcome,[1],inactive
same,outcome,[2],inactive
same,outcome,[3],inactive
same,outcome,[4],inactive
same,outcome,[5],inactive
same,outcome,[6],inactive
same,outcome,[7],inactive
same,outcome,[8],inactive
same,outcome,[9],inactive
same,outcome,[10],inactive
same,outcome,[11],inactive
same,outcome,[12],inactive
same,outcome,[13],inactive
same,outcome,[14],inactive
same,outcome,[15],inactive
same,AC50,[16],16 µM (active)
CC(C=O)Cc1ccc(C(C)(C)C)cc1 (stereo unspecified),outcome,[1],inactive
same,outcome,[2],inactive
same,outcome,[3],inactive
same,outcome,[4],inactive
same,outcome,[5],inactive
same,outcome,[6],inactive
same,outcome,[7],inactive
same,outcome,[8],inactive
same,outcome,[9],inactive
same,AC50,[10],20 µM (active)
same,outcome,[11],inactive
same,outcome,[12],inactive
same,outcome,[13],inactive
IC(I)I,outcome,[1],inactive
same,outcome,[2],inactive
same,outcome,[3],inactive
same,outcome,[4],inactive
same,outcome,[5],inactive
same,outcome,[6],inactive
same,outcome,[7],inactive
same,outcome,[8],inactive
same,outcome,[9],inactive
same,outcome,[10],inactive
same,outcome,[11],inactive
same,outcome,[12],inactive
same,outcome,[13],inactive
O=C(Nc1ccc2c(O)c(N=Nc3ccc(N=Nc4ccc(S(=O)(=O)O)cc4)cc3)c(S(=O)(=O)O)cc2c1)c1ccccc1,outcome,[1],inactive
same,outcome,[2],inactive
same,outcome,[3],inactive
same,outcome,[4],inactive
same,outcome,[5],inactive
same,outcome,[6],inactive
same,outcome,[7],inactive
same,outcome,[8],inactive
same,outcome,[9],inactive
same,outcome,[10],inactive
same,outcome,[11],inactive
same,outcome,[12],inactive
same,outcome,[13],inactive
c1ccc(CCc2ccccc2)cc1,outcome,[1],inactive
same,AC50,[2],31.2 µM (active)
same,AC50,[3],31.1 µM (active)
same,AC50,[4],31.8 µM (active)
same,AC50,[5],30.2 µM (active)
same,AC50,[6],30.9 µM (active)
same,AC50,[7],30 µM (active)
same,AC50,[8],31.5 µM (active)
same,AC50,[9],31.7 µM (active)
same,AC50,[10],34.2 µM (active)
same,AC50,[11],31.6 µM (active)
same,AC50,[13],35.9 µM (active)
CC(C)(C)CC(C)(C)c1ccc(OCCOCC[N+](C)(C)Cc2ccccc2)cc1,outcome,[1],inactive
same,AC50,[2],7.03 µM (active)
same,AC50,[3],9.04 µM (active)
same,AC50,[4],9.18 µM (active)
same,AC50,[5],5 µM (active)
same,AC50,[6],5 µM (active)
same,AC50,[7],3.28 µM (active)
same,AC50,[8],5 µM (active)
same,AC50,[9],3.59 µM (active)
same,AC50,[10],3.23 µM (active)
same,AC50,[11],2.46 µM (active)
same,AC50,[12],0.773 µM (active)
same,AC50,[13],8.46 µM (active)
Cc1cc(CCC(=O)OCCOCCOCCOC(=O)CCc2cc(C)c(O)c(C(C)(C)C)c2)cc(C(C)(C)C)c1O,outcome,[1],inactive
same,outcome,[2],inactive
same,outcome,[3],inactive
same,outcome,[4],inactive
same,outcome,[5],inactive
same,outcome,[6],inactive
same,outcome,[7],inactive
same,outcome,[8],inactive
same,outcome,[9],inactive
same,AC50,[10],25.2 µM (active)
same,outcome,[11],inactive
same,AC50,[12],25.3 µM (active)
same,AC50,[13],32.2 µM (active)
CCC(C)c1cc([N+](=O)[O-])cc([N+](=O)[O-])c1OC(=O)OC(C)C (stereo unspecified),AC50,[1],5.42 µM (active)
same,AC50,[2],14 µM (active)
same,AC50,[3],16.2 µM (active)
same,AC50,[4],16.8 µM (active)
same,AC50,[5],10.8 µM (active)
same,AC50,[6],9.34 µM (active)
same,AC50,[7],8.7 µM (active)
same,AC50,[8],12.2 µM (active)
same,AC50,[9],12.2 µM (active)
same,AC50,[10],28.3 µM (active)
same,outcome,[11],inactive
same,AC50,[12],9.53 µM (active)
same,AC50,[13],20 µM (active)
CSCCC=O,outcome,[1],inactive
same,outcome,[2],inactive
same,outcome,[3],inactive
same,outcome,[4],inactive
same,outcome,[5],inactive
same,outcome,[6],inactive
same,outcome,[7],inactive
same,outcome,[8],inactive
same,outcome,[9],inactive
same,outcome,[10],inactive
same,outcome,[11],inactive
same,AC50,[12],38.6 µM (active)
same,outcome,[13],inactive
COc1cc(Cl)c(OC)cc1N,outcome,[1],inactive
same,outcome,[2],inactive
same,outcome,[3],inactive
same,outcome,[4],inactive
same,outcome,[5],inactive
same,outcome,[6],inactive
same,outcome,[7],inactive
same,outcome,[8],inactive
same,outcome,[9],inactive
same,outcome,[10],inactive
same,outcome,[11],inactive
same,outcome,[12],inactive
same,outcome,[13],inactive
same,AC50,[17],0.992 µM (active)
same,outcome,[16],inactive
CS(C)=O,outcome,[18],inactive
